# Screens (PubChem)
# SMARCA2 act – activators of SMARCA2 function; MG213 cells, MMTV-luciferase reporter, dexamethasone, overnight; activation, % at 9.1 µM; 370,000 tested, 1% active; AID 652017; in the data active = activation above about 7.8%
# Gli-Sufu antag – Gli-Sufu pathway antagonism; Sufu-KO-LIGHT fibroblasts, Gli luciferase reporter luminescence; inhibition, % at 5 µM; 340,000 tested, 0.74% active; AID 588413;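 active = inhibition above about 55%, limit read from the data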
# Jurkat NFkB inh – lowers PMA/ionomycin-induced NF-kB signal in Jurkat cells; inhibition, % at 4 µM; 330,000 tested, 0.53% active; PMA/ionomycin-induced NF-kB luciferase reporter, luminescence; in the data active = inhibition above about 50%
# esBAF inh – blocks esBAF chromatin remodeling in mouse ES cells. 350,000 tested, 2% active. Bmi1-luciferase knock-in reporter, 24 h; 100% = twice the neutral-well signal. reporter increase, % at 12.5 µM; in the data active = activation above about 40%;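 also: a rise in the Bmi1 reporter signal indicates esBAF inhibition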
# 697 NFkB inh – inhibitors of the PMA/ionomycin-induced NF-kB reporter in 697 B cells; inhibition, % at 4 µM; AID 435022; 330,000 tested, 0.33% active; 697 B-cell NF-kB luciferase reporter, 16 h; in the data active = inhibition above about 35%
# Numbers stand for hits; n = inactive; u = inconclusive; x = not tested or not shown. In the library only some 3.3% were active in any assay of this set; here they are far more common.
SMILES,SMARCA2 act,Gli-Sufu antag,Jurkat NFkB inh,esBAF inh,697 NFkB inh
Cc1ccc(NC(=O)c2ccc(CSc3ccccn3)cc2)c(O)c1,n,n,n,x,n
COc1ccc(Cc2c(-c3ccc(F)cc3)nc3ccc(Br)cn23)c(C)c1,n,x,x,57,x
C[C@@H]1CN([C@@H](C)CO)C(=O)c2cc(-c3ccc(F)cc3)cnc2O[C@@H]1CN(C)C(=O)CN(C)C,x,x,x,n,x
Cc1ccc(C2CN=NC23CCc2ccccc2C3=O)cc1 (stereo not given),n,n,n,48,n
Cn1c(=O)n(CCOc2ccc([N+](=O)[O-])cc2)c2ccccc21,n,n,n,x,n
N#Cc1ccccc1NC(=O)COc1ccc2c(c1)OCO2,n,n,n,67.5,n
COc1ccc(S(=O)(=O)N(C)C[C@H]2OCCCC[C@@H](C)Oc3ccc(NS(=O)(=O)c4c(C)noc4C)cc3C(=O)N([C@H](C)CO)C[C@H]2C)cc1,x,x,x,n,x
COc1ccc(C(=O)N/N=C/C(=O)c2ccccc2)cc1,n,n,n,62,n
COc1cccc(-c2noc(CCC(=O)Nc3cccnc3)n2)c1,n,n,n,52,n
O=C(O)c1ccccc1-c1ccccc1C(=O)Nc1ccc(-c2nc3cc(Cl)ccc3o2)cc1,n,n,n,x,n
COc1ccc(NC(=O)CN(C)C(=O)CNC(=O)c2sc3ccccc3c2Cl)cc1,n,n,n,51.0,n
CN(C)C(=O)c1ccc(-c2ccc3c(c2)[C@@H]2[C@@H](CCN2C(=O)C2CCOCC2)[C@@H](CO)N3C)cc1,x,x,x,n,x
O=C(N/N=C/c1cccc(NC(=O)c2ccc(Cl)cc2)c1)c1ccc(O)cc1,n,n,n,u,n
CN(C)CCCNC(=O)C[C@@H]1CC[C@@H](NS(=O)(=O)c2ccc(F)cc2)[C@@H](CO)O1,x,x,x,n,x
CC(C)NC(=O)N(C)C[C@H]1Oc2ccc(NC(=O)CCCN(C)C)cc2C(=O)N([C@@H](C)CO)C[C@H]1C,x,x,x,n,x
CC(C)OC(=O)Cn1nnc2c(cnn2-c2ccccc2)c1=O,n,n,n,47,n
O=C1CN(C(=O)NCCC(=O)NC2CCCCC2)c2ccccc2N1,n,n,n,n,n
COc1ccc(-c2noc(N3CCCC(C(=O)Nc4ccc(C(C)=O)cc4)C3)n2)cc1 (stereo not given),n,n,n,48,n
CC1(C)Cc2ccccc2C(/C(=N\Nc2cccc(Cl)c2)C(N)=O)=N1,n,n,n,x,n
CCNC(=O)C[C@H]1CC[C@@H]2[C@H](COC[C@@H](O)CN2C(=O)CC)O1,x,x,x,n,x
CCS(=O)(=O)N1Cc2ccccc2CC1C(=O)Nc1nccs1 (stereo not given),n,n,n,44,n
N/C(=N\OC(=O)CC1CCCCC1)c1ccc(Cl)cc1,n,n,n,40.9,n
N#Cc1ccc(-c2ccc3c(c2)[C@@H]2[C@@H](CCN2C(=O)CN2CCOCC2)[C@H](CO)N3)cc1,x,x,x,n,x
Cc1cc2n(n1)SC(Nc1cccc3ccccc13)N2 (stereo not given),n,n,n,50,n
COc1ccc(NC(=O)c2cc3ccccc3cc2OC)cc1,n,n,n,n,n
SMILES,SMARCA2 act,Gli-Sufu antag,Jurkat NFkB inh,esBAF inh,697 NFkB inh
Cc1cccc(NC(=O)Cn2nnc3ccccc32)c1,n,n,n,63.2,n
CC(C)C(NC(=O)OCc1ccccc1)C(=O)OCC(=O)N1CCCCC1 (stereo not given),n,n,n,72,n
Cc1cc(CN(C)C(=O)CCc2nnc(Cc3cccc(C(F)(F)F)c3)o2)on1,n,n,n,x,n
COc1cccc(NC(=O)c2cccc(Cl)c2)c1,n,n,n,71,n
O=[N+]([O-])c1ccccc1OCCCn1cnc2ccccc21,n,n,x,65,x
CCN(CC(=O)Nc1ccc2c(c1)OCCO2)C(=O)/C=C/c1cccc(Br)c1,n,n,n,63,n
COC(=O)C[C@@H]1CC[C@@H]2[C@H](COc3ccc(NC(=O)C4CC4)cc3C(=O)N2C)O1,x,x,x,n,x
COc1ccccc1NC(=O)COc1ccc(CO)cc1Cl,n,n,n,51,n
COC(=O)c1cc(-c2c(C)nn(-c3ccccc3)c2C)n[nH]1,n,n,n,64,n
CSc1ccccc1NC(=O)c1noc2c1CCC2,n,n,n,48,n
CO[C@H]1CC[C@@H]2CCN(C)C(=O)[C@@H](C)[C@H](OC)CN(C)C(=O)c3cc(C#N)ccc3OC[C@@H]1O2,x,x,x,n,x
CC(C)(C)c1ccc(-c2cn(-c3ccc(Br)cc3)c3[n+]2CCCS3)cc1,n,93,x,x,x
Cc1ccc(NC(=O)CCCNC(=O)c2ccc(Cl)cc2)nc1,n,n,n,52,n
C[C@H]1CN([C@@H](C)CO)C(=O)c2cccc(NC(=O)Nc3ccc(F)cc3)c2O[C@H]1CN(C)Cc1ccc(Oc2ccccc2)cc1,x,x,x,n,x
Nc1cc2c(cc1Cl)-c1ccccc1C2=NO,n,n,x,52.0,x
CC(C)CC(=O)C1CCCN(C(=O)c2ccc3oc(Cc4ccccc4)nc3c2)C1 (stereo not given),n,n,n,n,n
COc1ccccc1C(O)Cc1nc2ccccc2n1C (stereo not given),n,n,n,48,n
Cc1ccc(S(=O)(=O)N[C@H]2CC[C@H](CCNC(=O)Nc3ccc(Cl)cc3)O[C@@H]2CO)cc1,x,x,x,n,x
CN=c1scc(-c2ccc(F)cc2)n1/N=C/c1ccc(O)c(O)c1,n,58.2,n,x,n
Fc1ccc2nc(Nc3ccccc3)sc2c1,n,n,n,92,n
Cc1oc(-c2ccc(Cl)cc2)nc1CN1CCCC(C(=O)NC2CC2)C1 (stereo not given),n,n,n,n,n
Cc1ccc(C)c(NC(=S)c2ccccn2)c1,n,n,n,46.4,n
Fc1ccccc1Cn1nnc2c(NCCc3ccccn3)ncnc21,n,n,n,48,n
O=C(NCc1ccccc1)c1cc(=O)c2ccccc2o1,n,n,n,x,n
COc1cccc(/C=N/Nc2nccnc2Cl)c1O,n,68,n,x,n
SMILES,SMARCA2 act,Gli-Sufu antag,Jurkat NFkB inh,esBAF inh,697 NFkB inh
Cc1csc(SC(C)C(=O)NCc2ccc3c(c2)OCO3)n1 (stereo not given),n,n,n,n,n
CCCC#Cc1cnc2c(c1)C(=O)N([C@H](C)CO)C[C@@H](C)[C@H](CN(C)Cc1ccc(F)cc1)O2,x,x,x,n,x
O=C(N/N=C/c1cccc(Cl)c1Cl)Nc1ccccc1,n,n,n,50,n
Cc1ccc(CCNC(=O)C2CCC(=O)N(Cc3ccccc3F)C2)o1 (stereo not given),n,n,n,55,n
O=C(c1cc(-c2cccc(Cl)c2)on1)N1CCOCC1,n,n,n,44,n
c1ccc(CN2CCN(c3ncnc4c3[nH]c3ccccc34)CC2)cc1,n,61.6,n,n,n
Cc1ccc2cc(CN(CC3CCCO3)C(=O)Nc3ccccc3F)c3nnnn3c2c1 (stereo not given),n,n,n,45,n
C[C@@H]1CN([C@H](C)CO)C(=O)Cc2cc(NC(=O)Nc3ccc(C(F)(F)F)cc3)ccc2O[C@H]1CN(C)C(=O)Nc1ccc(F)cc1,x,x,x,n,x
COc1ccc(-n2c(-c3ccc(Br)cc3)n[nH]c2=S)cc1,n,n,n,n,n
